Source: PubChem (National Center for Advancing Translational Sciences (NCATS))
The list is not random: actives were taken first. Their share in the collection is about 3.1%.
VDR inh = Inhibitors of the vitamin D receptor (VDR): qHTS | VDR-SRC2-3 peptide fluorescence polarization, 2 h | Potency, µM, actives largely listed as inhibitors | actives 0.93% (n = 400,000)
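Fluorescence polarization assay of small-molecule disruption of VDR binding to coregulator peptide SRC2-3. Compounds and controls pin-transferred, then read after 2 h incubation at ambient room temperature.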
GLS inh = qHTS for Inhibitors of Glutaminase (GLS) | Glutaminase kidney isoform, mitochondrial (Homo sapiens), O94925 | GLS enzymatic activity, qHTS titration | Potency, µM (titrated, usually from 45.5 µM), most hits filed as inhibitors | actives 0.21% (n = 410,000) | AID 624170, 2012
Target sequence (O94925 whole entry, looked up, canonical isoform): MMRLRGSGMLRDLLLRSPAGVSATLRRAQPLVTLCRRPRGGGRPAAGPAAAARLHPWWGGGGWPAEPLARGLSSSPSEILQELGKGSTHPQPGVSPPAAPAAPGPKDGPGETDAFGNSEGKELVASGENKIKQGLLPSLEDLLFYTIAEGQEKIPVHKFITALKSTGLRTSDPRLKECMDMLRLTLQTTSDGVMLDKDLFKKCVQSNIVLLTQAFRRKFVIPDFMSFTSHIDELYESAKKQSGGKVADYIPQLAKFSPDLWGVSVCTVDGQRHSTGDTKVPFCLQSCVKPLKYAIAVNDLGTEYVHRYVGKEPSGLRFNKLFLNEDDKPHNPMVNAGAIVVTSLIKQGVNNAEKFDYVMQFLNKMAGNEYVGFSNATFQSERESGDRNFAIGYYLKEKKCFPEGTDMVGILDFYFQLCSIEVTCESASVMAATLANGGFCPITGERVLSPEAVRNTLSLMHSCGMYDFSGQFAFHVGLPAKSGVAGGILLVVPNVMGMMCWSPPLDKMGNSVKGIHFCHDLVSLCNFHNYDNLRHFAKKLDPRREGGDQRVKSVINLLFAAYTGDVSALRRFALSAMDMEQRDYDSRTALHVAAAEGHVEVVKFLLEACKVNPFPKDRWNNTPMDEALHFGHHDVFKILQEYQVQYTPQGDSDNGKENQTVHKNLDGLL
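hKGA; 45 mM KH2PO4 pH 8.2 + 0.02% Tween-20; cpd via pin tool; 1 mM Gln soln; GluOx/HRP/Amplex Red; RT 30 min; fluor. t0 & final.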
PI4K2A inh = qHTS for small molecular inhibitors of PI4K2A | AID 1346378, 2018 | activity change, negative = inhibition, % at 76.9 µM | actives 0.13% (n = 420,000) | Phosphatidylinositol 4-kinase type 2-alpha (Homo sapiens), Q9BTU6 | purified PI4K2A, ADP-Glo luminescence, 1 h; active compounds read low; in the data active = activity change below about -50%; inconclusive = mostly about -30% to -49%
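PI4K2A activity was measured by ADP-Glo luminescence: enzyme (4 ug/mL stock) and phosphatidylinositol (1.2 mM stock) in Tris pH 7.5/MgCl2/EGTA/Triton X-100 buffer were reacted with ATP (300 microM stock) for one hour at ambient temperature.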
PLK1 PBD inh = qHTS for Inhibitors of PLK1-PDB (polo-like kinase 1 - polo-box domain): Primary Screen | AID 720504, 2013 | Serine/threonine-protein kinase PLK1 (Homo sapiens), P53350 | actives 2.8% (n = 360,000) | Plk1 PBD binding of FITC phosphopeptide, fluorescence polarization | Potency, µM, actives largely listed as inhibitors; also: series mostly up to about 57 µM; nearly all actives have a fitted effect of over 65% in size
GCN5L2 inh = qHTS Assay for Inhibitors of GCN5L2. GCN5L2 HAT assay, ThioGlo1 CoA-SH fluorescence. AID 504327, 2011. Histone acetyltransferase KAT2A (Homo sapiens), Q92830. Potency, µM (doses to about 58.9 µM), actives largely listed as inhibitors. actives 0.21% (n = 390,000)
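Free CoA generated was detected with ThioGlo1 (50uM) fluorescence at Ex340nm/Em540nm, read immediately and after 20 min at room temperature. Enzyme, 20 nM in HEPES pH 7.5 buffer, saw compounds 15 min before adding 75uM H3(1-25) peptide and 70uM acetyl-CoA.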
Each line names hits and unclear results; the compound was inactive in the other large screens. Unless noted, calls follow the shape of the dose curve; as a rule, active = well fitted curve in the direction sought with a large enough effect; inconclusive = small, poorly fitted or top-dose-only effect, or another doubt; inactive = no such curve, though single readings can be large; an effect the other way counts as inactive or inconclusive.

COc1cc(C)nc(Nc2nc(C)c(C(C)=O)s2)n1	GLS inh inconclusive, PLK1 PBD inh 3µM
CN(C)S(=O)(=O)c1cccc(NC(=O)CSc2cccc3cccnc23)c1	GLS inh inconclusive, PLK1 PBD inh 11µM
COCCNC(=O)CC(NS(=O)(=O)c1ccc(C)cc1)c1ccco1 (centres undefined)	none
CC(N)(C(=O)O)c1ccc(P(=O)(O)O)cc1 (centres undefined)	none (no result: GLS inh, PI4K2A inh, PLK1 PBD inh)
CS(=O)c1ccccc1-c1nc(-c2ccc(Cl)cc2)no1 (centres undefined)	none
O=C(N/N=C1/CCCc2ccccc21)c1cc([N+](=O)[O-])cc([N+](=O)[O-])c1	none (no result: VDR inh, GLS inh, PI4K2A inh, PLK1 PBD inh)
Cc1ccc2c(c1)C1CS(=O)(=O)N(C3CCCC3)C(=O)N1C2 (centres undefined)	none (no result: VDR inh, GLS inh, PLK1 PBD inh, GCN5L2 inh)
Cc1cccc2c1N(CCCOc1ccc(C(C)(C)C)cc1)C(=O)C2=O	VDR inh 40µM, PLK1 PBD inh inconclusive
O=C1CC(=O)OC(c2ccc([N+](=O)[O-])cc2)O1	PLK1 PBD inh 6µM (no result: VDR inh, GCN5L2 inh)
Cc1ccc(CN2CCC(CNS(=O)(=O)c3ccc(-c4ccc(=O)[nH]n4)s3)CC2)cc1	VDR inh inconclusive, PLK1 PBD inh 30µM
CN(N)c1nc2ccccc2nc1C(F)(F)F	GLS inh inconclusive, PLK1 PBD inh 21.2µM
NC1=NC(=O)/C(=C/c2cc(Br)c(O)c(Br)c2)S1	none
Cc1c(Cc2ccccc2)sc(NC(=O)c2ccco2)c1C(N)=O	none
Cc1ccc(-c2nc(NC(=O)CSc3ncn[nH]3)ns2)cc1	VDR inh 14µM, PLK1 PBD inh 7.5µM
C=c1[nH]cc(C(C)c2c(C)n(C)c3ccccc23)/c1=C/C (centres undefined)	none (no result: VDR inh, GLS inh, PLK1 PBD inh, GCN5L2 inh)
COc1cccc(S(=O)(=O)N2CCN(c3nc(-c4cccs4)nc4ccccc34)CC2)c1	none (no result: GLS inh, PI4K2A inh, PLK1 PBD inh, GCN5L2 inh)
CC1(CC(=O)N/N=C/c2ccc(-c3ccc(Cl)cc3)o2)OCCO1	none
O=C(Nc1ccc2nc3n(c(=O)c2c1)CCCCC3)C(=O)N1CCN(c2ccc(F)cc2)CC1	VDR inh inconclusive, GLS inh inconclusive, PLK1 PBD inh 6.7µM
COc1cccc(-c2noc(Cn3nc(C)c([N+](=O)[O-])c3C)n2)c1	PLK1 PBD inh 19µM
C(=C\c1ccco1)/c1nc2ccccc2[nH]1	none
CCOC(=O)CC[C@H]1CC[C@]2(CCCN(S(=O)(=O)C3CCCCC3)C2)O1	none (no result: VDR inh, GLS inh, PLK1 PBD inh, GCN5L2 inh)
N#Cc1ccc(NC(=O)Cn2c3[n+](c4ccc(C(F)(F)F)cc42)CCCCC3)cc1	PLK1 PBD inh 24µM
O=c1[nH]c(/C=C\c2cccnc2)c([N+](=O)[O-])c(=O)[nH]1	PLK1 PBD inh 27µM
CC1(C)CC(=O)C2=C(C1)NCN(Cc1ccc3c(c1)OCO3)C2	PLK1 PBD inh 26.7µM
Cc1nn(C)c2c1c(C(F)(F)F)cc(=O)n2CC(=O)NCc1ccc(OC(C)C)cc1	none (no result: PLK1 PBD inh)
COC(=O)[C@]12C[C@H](CC(=O)N3CCC(c4ccccc4)CC3)C(=O)N(Cc3ccc(Cl)cc3Cl)C1=C[C@H](C(C)(C)C)O[C@@H]2C	none (no result: VDR inh, GLS inh, PLK1 PBD inh, GCN5L2 inh)
Brc1ccc(-c2cn3nc4c(nc3n2)CCCC4)cc1	none
CC(C)C(NC(=O)[C@H](Cc1ccc(O)cc1)NC(=O)OC(C)(C)C)P(=O)(O)OC(Cc1ccccc1)C(=O)O (some centres undefined)	none (no result: VDR inh, GLS inh, PLK1 PBD inh, GCN5L2 inh)
COC(=O)/C=C\C(=O)OC	none (no result: VDR inh, GLS inh, PLK1 PBD inh, GCN5L2 inh)
CC(=O)c1cc(-c2ccccc2)n(CCC(=O)Nc2ccc(C(C)C)cc2)c1C	none (no result: PLK1 PBD inh)
O=C(CC1CCCCC1)N=C1SC2CS(=O)(=O)CC2N1c1ccccc1 (centres undefined)	PLK1 PBD inh 27µM
OC(CNCc1ccncc1)c1ccccc1 (centres undefined)	PLK1 PBD inh 27µM
c1coc(-c2nn3c(Cn4nnc5ccccc54)nnc3s2)c1	VDR inh inconclusive, PLK1 PBD inh 27µM
Cc1nc2ccc(NC(=O)CCS(=O)(=O)c3ccc(Cl)cc3)cc2s1	VDR inh inconclusive, PLK1 PBD inh 17µM
CCCN1C(=O)C(=O)c2cc(C)ccc21	none
COc1cc(C2Nc3cc(Cl)c(S(N)(=O)=O)cc3S(=O)(=O)N2)ccc1OCc1ccccc1 (centres undefined)	PLK1 PBD inh 24µM
Cn1c(=O)c2[nH]c(-c3ccccc3Cl)c(O)c2n(C)c1=O	GLS inh 22µM
COc1cccc(C(=O)NNC(=O)C2CCCO2)c1 (centres undefined)	none
CCS(=O)(=O)c1ccc(OC)c(C(=O)OC)c1	none (no result: VDR inh, GLS inh, PLK1 PBD inh, GCN5L2 inh)
Cc1ccsc1/C=C1\CCc2ccccc2C1=O	PI4K2A inh -75
Cc1ccc(S(=O)(=O)NNC(=O)c2cccs2)c(C)c1	none
N#CC(c1ccc(Cl)cc1)c1c(Cl)cc(-n2ncc(=O)[nH]c2=O)cc1Cl (centres undefined)	VDR inh 28.2µM, GCN5L2 inh inconclusive (no result: PI4K2A inh, PLK1 PBD inh)
O=C(CC1SC(=O)N(c2ccccc2)C1=O)Nc1ccc(Br)cc1 (centres undefined)	VDR inh 35µM, GLS inh inconclusive, PLK1 PBD inh inconclusive
N#CN1CCC(NS(=O)(=O)c2cccc(C(F)(F)F)c2)CC1	none (no result: VDR inh, GLS inh, PLK1 PBD inh, GCN5L2 inh)
CCCCOc1ccc(C(=O)CCN2CCCCC2)cc1	VDR inh 4.5µM, PLK1 PBD inh inconclusive
CCC(Cn1nnc2ccccc2c1=O)NC(=O)Nc1cccc(C)c1C (centres undefined)	none (no result: PLK1 PBD inh)
O=c1[nH]c2ccccc2nc1/C=C/c1ccc(Cl)cc1	VDR inh 22µM, GLS inh inconclusive, PLK1 PBD inh 3.4µM
Cc1ccc2nc(-c3ccccn3)[nH]c2c1	PI4K2A inh inconclusive
Cn1c(Cl)cnc1C1CC(=O)c2cc(Cl)ccc2O1 (centres undefined)	VDR inh 79µM
CCCCCN1CCCCC(NC(=O)c2cccc(C(F)(F)F)c2)C1=O (centres undefined)	none (no result: VDR inh, GLS inh, PLK1 PBD inh, GCN5L2 inh)
COc1ccc(OCc2nnc(SCC(=O)N(C)Cc3ccccc3)n2N)cc1	VDR inh 79µM, PLK1 PBD inh 11µM
CCOC(=O)c1sc2nc(N3CCOCC3)c3c(c2c1N)CCCC3	GLS inh inconclusive
CCOc1cccc(NC(=O)c2sc3nc(-c4ccc(F)cc4)ccc3c2N)c1	VDR inh inconclusive, GCN5L2 inh 35.5µM (no result: PLK1 PBD inh)
Cc1ccccc1CN1[C@@H](CC2CCCCC2)COCCS1(=O)=O	VDR inh inconclusive, PLK1 PBD inh 27µM
CC(=O)c1ccc(NC(=O)NC2CCCCN(Cc3cccc(Cl)c3)C2=O)cc1 (centres undefined)	none (no result: VDR inh, GLS inh, PLK1 PBD inh, GCN5L2 inh)
CCOCCn1c(SC)nc2c1c(=O)[nH]c(=O)n2C	PLK1 PBD inh 24µM
COCCN=C1Sc2nc3c(C)cccc3cc2CN1Cc1ccco1	VDR inh 89µM, PLK1 PBD inh inconclusive
